The values that follow come from PubChem BioAssay (Tox21).

Experiment [1] in a line: qHTS assay to identify small molecule agonists of the estrogen related receptor signaling pathway with the pleiotropic PPARgamma coactivator (PGC) (AID 1224823). The essentials: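 Steps: plate PGC/ERR cells at 2,000 cells/well; incubate 6 h, 37 C/5% CO2; pin-transfer compounds (DMSO); incubate 18 h, 37 C; add One-Glo; 30 min RT; read luminescence.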
For orientation: qHTS replaces the single test concentration by a dilution series.

The nature of experiment [2]: qHTS assay to identify small molecule antagonists of the estrogen related receptor (ERR) signaling pathway from Tox21 library - cell viability counter screen (AID 1224834). Note: nearly all actives have a fitted effect of over 30% in size. In outline: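 Viability readout (CellTiter-Fluor fluorescence, 30 min at 37 C) multiplexed with the ERR assay; cells treated 17.5 h at 37 C with compounds delivered in DMSO.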
Experiment [3] can be described thus: qHTS assay to identify small molecule agonists of the constitutive androstane receptor (CAR) signaling pathway - cell viability counter screen (AID 1224836). Note: nearly all actives have a fitted effect of over 45% in size. The essentials: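 HepG2 cells stably carrying hCAR and a CYP2B6-2.2kb reporter were plated 4 h, then given compounds at 15 concentrations plus PK11195 (final 0.75 uM). After 23 h at 37 C, viability was read by CellTiter-Fluor fluorescence.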

A short description of experiment [4]: qHTS assay to identify small molecule antagonists of the constitutive androstane receptor (CAR) signaling pathway - cell viability counter screen (AID 1224837). Note: nearly all actives have a fitted effect of over 45% in size. In outline:
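Fluorescence from CellTiter-Fluor served as the viability signal. Human hepatoma HepG2 cells stably bearing hCAR and CYP2B6-2.2kb received compound plus CITCO (50 nM final) for 23 hr.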

The target in experiment [5] is Nuclear receptor subfamily 1 group I member 3 (Homo sapiens) (UniProt Q14994). Description: qHTS assay to identify small molecule antagonists of the constitutive androstane receptor (CAR) signaling pathway (AID 1224838). Note: nearly all actives have a fitted effect of over 40% in size. In outline: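 Quantitative HTS in double-stable HepG2-CYP2B6-hCAR cells. After 4 h plating, cells get compound (15 concentrations) and CITCO at 50 nM final, incubate 24 h at 37 C, then ONE-Glo luminescence is read.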

For experiment [6] the target is unchanged. In words: qHTS assay to identify small molecule agonists of the constitutive androstane receptor (CAR) signaling pathway (AID 1224839). Note: nearly all actives have a fitted effect of over 15% in size. Note: potency is the fitted concentration of half-maximal effect. The essentials: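 HepG2 cells stably expressing hCAR and a CYP2B6-2.2kb luciferase reporter were treated with compounds at 15 concentrations plus 0.75 uM PK11195 (final) for 24 h at 37 C; luminescence was read after ONE-Glo addition.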

Experiment [7] in a line: qHTS assay to identify small molecule antagonists of the estrogen related receptor signaling pathway with the pleiotropic PPARgamma coactivator (PGC) from Tox21 10K library - cell viability counter screen (AID 1224840; active = well fitted cell-killing curve with a large enough effect in the repeat runs, not every such curve was filed as active; note: nearly all actives have a fitted effect of over 40% in size). In outline: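 Compounds in DMSO, alongside positive and negative controls, were pinned onto PGC/ERR cells (2,000 per well). Exposure lasted 17.5 hours at 37 C, followed by a 30-minute CellTiter-Fluor incubation and fluorescence reading.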

Experiment [8] in a line: qHTS assay to identify small molecule antagonists of the estrogen related receptor signaling pathway with the pleiotropic PPARgamma coactivator (PGC) from Tox21 10K library (AID 1224841; call rule not given here; note: actives are mostly falling curves and most rising ones were filed inactive; nearly all actives have a fitted effect of over 50% in size). In outline:
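Compound exposure ran 18 hours at 37 C in PGC/ERR cells (2,000/well) that had first rested 6 hours in a 37 C/5% CO2 incubator. Luciferase activity was then detected with One-Glo after a 30-minute room-temperature step.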

The target of experiment [9] is Thyrotropin receptor (Homo sapiens) (UniProt P16473). Description: qHTS assay to identify small molecule agonists of the thyroid stimulating hormone receptor (TSHR) signaling pathway (AID 1224843; calls by dose curve; note: nearly all actives have a fitted effect of over 45% in size). In outline:
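TSHR-HEK293 cells in agonist mode, 30 min room-temperature step, then cAMP measured by competitive HTRF (cAMP-d2 with anti-cAMP cryptate) after 1 h at room temperature. Tested at 15 concentrations in triplicate.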

Experiment [10] can be described thus: qHTS assay to identify small molecule agonists of the hypoxia (HIF-1) signaling pathway - cell viability counter screen (AID 1224844; calls by dose curve; note: nearly all actives have a fitted effect of over 50% in size). The essentials: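 Luminescent ATP content (CellTiter-Glo, 30 min, room temperature) served as the viability measure in HRE-bla ME-180 cells exposed to compounds for 17 hrs in low-serum medium (0.5% dialyzed FBS).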
A short description of experiment [11]: qHTS assay to identify small molecule agonists of H2AX (AID 1224845; active = well fitted activation curve with a large enough effect in the signal ratio in the repeat runs, not every such curve was filed as active; the % refers to the signal ratio). In outline: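 Wild-type CHO-K1 cells, plated overnight, exposed 3hr at 37C to 15 concentrations (0.76% DMSO final). Lysed, then HTRF anti-pH2AX (S139) cryptate and anti-H2AX-d2 antibodies, 24 hr room temperature; 665/620 nm emission read.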
Experiment [12] can be described thus: qHTS assay to identify small molecule agonists of H2AX - cell viability counter screen (AID 1224847; calls by dose curve; note: top concentration of the series differs between compounds; nearly all actives have a fitted effect of over 30% in size). In outline: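 Wild-type CHO-K1 cells (10% FBS medium) were plated overnight at 37C, exposed to compounds at 15 concentrations for 3 hr at 37C (0.76% DMSO final), and viability was read as CellTiter-Glo luminescence after 30 min at room temperature.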
Experiment [13] in a line: qHTS assay to identify small molecule antagonists of the estrogen related receptor (ERR) signaling pathway from Tox21 library (AID 1224848). Note: nearly all actives have a fitted effect of over 50% in size. The essentials:
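ERR reporter cell line (from NTP) seeded 2,000 cells/well, rested 6 h at 37 C/5% CO2, then pin-dosed with compounds in DMSO. After 18 h at 37 C, ONE-Glo added; luminescence read after 30 min at room temperature.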

Experiment [14] can be described thus: qHTS assay to identify small molecule agonists of the estrogen related receptor (ERR) signaling pathway from Tox21 library (AID 1224849; calls by dose curve; note: nearly all actives have a fitted effect of over 15% in size). Particulars: ERR reporter cell line, ONE-Glo luciferase, 18 h. The essentials:
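We plated ERR reporter cells, waited 6 h, added compounds in DMSO by pin tool and incubated them 18 h at 37 C. ONE-Glo was then added and luminescence read after 30 min.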

Experiment [15] can be described thus: qHTS RealTime-Glo MT Cell Viability Assay in HepG2 cells - 24 hour (AID 1224867). Note: nearly all actives have a fitted effect of over 50% in size. The essentials:
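Viability was tracked continuously by NanoLuc luminescence from prosubstrate reduced by living HepG2 cells, at successive time points over 40 h of compound exposure. Cells with reagent were preincubated 5 h at 37 °C before compound addition.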

Experiment [16] in a line: qHTS RealTime-Glo MT Cell Viability Assay in HEK293 cells - 32 hour (AID 1224868). Note: nearly all actives have a fitted effect of over 50% in size. Note: potency is the fitted concentration of half-maximal effect. The essentials: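 Viability tracked continuously by luminescence as live cells reduce a prosubstrate for NanoLuc; HEK293 cells preincubated 5 h, compound-treated at 37 C, and read at 0, 8, 16, 24, 32 and 40 h.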
Experiment [17] in a line: A CellTox Green Cytotoxicity Assay to monitor cytotoxicity in HEK293 cells - 0 hour (AID 1224869). Note: nearly all actives have a fitted effect of over 50% in size. The essentials: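 Each value comes from one timepoint of a single continuous run in which HEK293 cells with CellTox Green were exposed to compound for up to 40 h at 37 C, dye fluorescence rising with cell death.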
A short description of experiment [18]: qHTS RealTime-Glo MT Cell Viability Assay in HepG2 cells - 40 hour (AID 1224870). Note: nearly all actives have a fitted effect of over 50% in size. The essentials:
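HepG2 cells (600/well) mixed with RealTime-Glo MT reagent, settled 5 h at 37 C/5% CO2 before compound addition. Nonlytic NanoLuc luminescence from viable-cell prosubstrate reduction read repeatedly during 40 h treatment at 37 C.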

For experiment [19], the target named is Luciferin 4-monooxygenase (Photinus pyralis) (UniProt P08659). In words: qHTS assay to identify small molecule inhibitors of firefly luciferase (AID 1224835). Note: nearly all actives have a fitted effect of over 25% in size. Note: potency is the fitted concentration of half-maximal effect. In outline:
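Biochemical qHTS: compounds run as interplate titrations against purified firefly enzyme, with D-luciferin and ATP each at its KM concentration. Light output recorded by CCD imaging.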

Experiment [20] can be described thus: qHTS assay to identify small molecule agonists of the hypoxia (HIF-1) signaling pathway (AID 1224846; active = well fitted activation curve with a large enough effect in the signal ratio in the repeat runs, not every such curve was filed as active; the % refers to the signal ratio). The essentials:
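Measured by blue/green FRET after loading CCF4-AM: beta-lactamase expressed from a hypoxia response element in ME-180 cells. Test agents were delivered in DMSO and left 17 hrs; cells had been plated 5 hrs earlier in low-serum (0.5% dialyzed FBS) medium.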

Structures are written as SMILES. Values joined by “and” are separate entries in the source; they are usually repeats but may differ in a detail not shown here. Identical values can stand only once. Inconclusive results are not listed. Active and inactive are the calls of the source. Unless noted, calls come from the whole dose curve; as a rule, active = well fitted curve in the direction sought with a large enough effect in the repeat runs; inconclusive = weak or mixed curves; inactive = no such curve, though single readings can be large; an effect the other way counts as inactive or inconclusive.
% is set by controls: 0 for no effect and ±100 for the full control effect.

Sequence of Thyrotropin receptor (Homo sapiens) (P16473 whole entry, looked up): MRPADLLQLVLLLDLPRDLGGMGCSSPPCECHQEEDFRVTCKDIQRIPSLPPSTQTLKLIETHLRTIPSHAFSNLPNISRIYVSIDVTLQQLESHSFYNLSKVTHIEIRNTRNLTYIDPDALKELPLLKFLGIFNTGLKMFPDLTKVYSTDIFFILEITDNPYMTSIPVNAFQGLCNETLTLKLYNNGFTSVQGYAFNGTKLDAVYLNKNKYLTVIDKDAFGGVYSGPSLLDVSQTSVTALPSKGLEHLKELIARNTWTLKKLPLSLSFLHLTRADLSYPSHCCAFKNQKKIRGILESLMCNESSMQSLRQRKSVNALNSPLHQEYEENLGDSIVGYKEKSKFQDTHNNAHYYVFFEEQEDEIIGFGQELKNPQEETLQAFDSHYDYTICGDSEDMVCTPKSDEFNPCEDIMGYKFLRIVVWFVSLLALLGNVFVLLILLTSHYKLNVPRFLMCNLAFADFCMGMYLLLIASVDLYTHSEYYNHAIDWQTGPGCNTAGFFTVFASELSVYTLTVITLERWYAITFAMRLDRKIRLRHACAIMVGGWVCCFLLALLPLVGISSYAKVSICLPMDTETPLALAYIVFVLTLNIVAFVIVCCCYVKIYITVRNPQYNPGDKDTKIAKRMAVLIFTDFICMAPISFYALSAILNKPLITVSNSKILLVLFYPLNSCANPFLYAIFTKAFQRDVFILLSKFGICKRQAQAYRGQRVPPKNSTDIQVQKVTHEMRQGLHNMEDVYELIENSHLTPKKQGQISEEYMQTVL
Sequence of Nuclear receptor subfamily 1 group I member 3 (Homo sapiens) (Q14994 whole entry, looked up): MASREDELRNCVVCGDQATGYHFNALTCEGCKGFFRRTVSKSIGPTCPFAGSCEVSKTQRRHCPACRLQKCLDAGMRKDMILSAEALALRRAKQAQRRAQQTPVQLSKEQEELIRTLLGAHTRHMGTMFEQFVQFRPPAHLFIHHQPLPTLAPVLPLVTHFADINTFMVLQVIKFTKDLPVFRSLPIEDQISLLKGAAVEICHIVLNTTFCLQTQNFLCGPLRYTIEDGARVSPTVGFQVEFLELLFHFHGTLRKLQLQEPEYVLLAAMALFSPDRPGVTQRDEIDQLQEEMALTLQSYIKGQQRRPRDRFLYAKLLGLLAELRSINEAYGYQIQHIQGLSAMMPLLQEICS
Sequence of Luciferin 4-monooxygenase (Photinus pyralis) (P08659 whole entry, looked up): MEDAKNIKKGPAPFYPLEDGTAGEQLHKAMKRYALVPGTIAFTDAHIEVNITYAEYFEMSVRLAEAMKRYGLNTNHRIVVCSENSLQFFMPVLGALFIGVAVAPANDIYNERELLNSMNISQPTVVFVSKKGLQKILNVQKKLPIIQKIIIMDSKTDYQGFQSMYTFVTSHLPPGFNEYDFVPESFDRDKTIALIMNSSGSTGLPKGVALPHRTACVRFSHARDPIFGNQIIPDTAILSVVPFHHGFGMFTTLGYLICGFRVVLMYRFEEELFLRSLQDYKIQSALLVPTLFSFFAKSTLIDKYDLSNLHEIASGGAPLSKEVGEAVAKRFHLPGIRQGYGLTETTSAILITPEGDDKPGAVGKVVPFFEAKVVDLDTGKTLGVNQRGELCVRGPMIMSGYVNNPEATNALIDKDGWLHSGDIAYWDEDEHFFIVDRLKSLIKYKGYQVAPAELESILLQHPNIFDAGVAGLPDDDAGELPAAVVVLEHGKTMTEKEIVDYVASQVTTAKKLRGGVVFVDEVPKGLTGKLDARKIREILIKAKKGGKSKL

Turning to `CC(C)Cc1ccc(C(C)C(=O)O)cc1` (configuration not stated), the result in experiment [1], in experiment [15] and in experiment [18] was inactive. In addition, the Potency entry in experiment [2], in [3], in [4], in [5], in experiment [6] and in experiment [7] was “inactive” each time. The Potency entry in experiment [8], in experiment [9], in [10], in experiment [11], in experiment [12] and in experiment [13] was “inactive” in each case. The Potency entry in experiment [16] and in [17] was “inactive” each time. Moreover, the activity change, positive = activation in [14] (at 42.5 µM (top of the series)) is 3.45% (inactive); in [14] (at 92.4 µM (top of the series)), -6.89% (inactive) and 1.38% (inactive).

`C=CCOC(=O)CC(C)C`: the Potency result in experiment [2], in experiment [19], in experiment [3], in [4], in experiment [5] and in experiment [6] was “inactive” in each case. Also, the Potency result in experiment [7], in [8], in experiment [9], in experiment [10], in experiment [11] and in experiment [12] was “inactive” each time. In addition, the Potency entry in experiment [13], in experiment [16] and in experiment [17] was “inactive” throughout. Also, the compound was classed as inactive in experiment [20], in experiment [15] and in [18]. Also, in [14] (at 92.4 µM (top of the series)), the activity change, positive = activation was 8.22% (inactive) and 2.25% (inactive).

On to `CCCCC/C(C=O)=C\c1ccccc1`, for which the Potency result in experiment [2], in [19], in [3], in experiment [4], in experiment [5] and in experiment [6] was “inactive” throughout. The Potency result in [7], in experiment [9], in experiment [10], in experiment [11], in experiment [12] and in experiment [16] was “inactive” throughout. Further, in [17], the Potency result was “inactive”. Also, the compound was called inactive in experiment [20], in experiment [15] and in experiment [18].

In the case of `CC(O)COc1ccccc1` (configuration not stated), the Potency result in [2], in [19], in experiment [3], in experiment [4], in [5] and in experiment [6] was “inactive” throughout. In addition, the Potency entry in experiment [7], in experiment [9], in [10], in experiment [11], in [12] and in [16] was “inactive” throughout. The Potency entry in [17] is “inactive”. The compound was called inactive in [20], in experiment [15] and in experiment [18].

As for `O=c1c(-c2ccc(O)cc2)coc2cc(O)cc(O)c12`, the Potency entry in experiment [2], in [3], in [4], in experiment [5], in [7] and in experiment [9] was “inactive” in each case. Moreover, the Potency result in experiment [10], in experiment [12] and in [17] was “inactive” each time. In addition, the Potency in experiment [19] was 13.9 µM (active) and 11.2 µM (active) and 9.77 µM (active); in experiment [6], 15.1 µM (active) and 9.69 µM (active) and 13.3 µM (active); in experiment [16] it was 24.5 µM (active). For the same compound, the call in [20], in experiment [15] and in [18] was inactive.

On to `C1CNCCN1`, for which the Potency result in experiment [2], in [19], in experiment [3], in experiment [4], in experiment [5] and in experiment [6] was “inactive” throughout. Also, the Potency entry in experiment [7], in [9], in experiment [10], in experiment [11], in experiment [12] and in experiment [16] was “inactive” each time. Moreover, the Potency entry in [17] is “inactive”. Further, the call in experiment [20], in experiment [15] and in [18] was inactive.

Take `CC(=O)OC/C=C(C)/C=C/C=C(C)/C=C/C1=C(C)CCCC1(C)C`: the Potency entry in experiment [2], in experiment [19], in experiment [3], in [4], in experiment [5] and in experiment [6] was “inactive” each time. The Potency entry in experiment [7], in experiment [9], in experiment [10], in experiment [11], in experiment [12] and in experiment [16] was “inactive” in each case. The Potency entry in experiment [17] is “inactive”. The result in experiment [20], in experiment [15] and in experiment [18] was inactive.
